Data from PubChem BioAssay (NCATS).
Unmarked numbers belong to inactive results. Entries that show only a call come without a potency. Active and inactive are the calls of the source. Calls come from the whole dose curve; as a rule, active = well fitted curve in the direction sought with a large enough effect; inconclusive = small, poorly fitted or top-dose-only effect, or another doubt; inactive = no such curve, though single readings can be large or run the other way. Bridge positions count the residues as written; N and C are the ends. Square brackets hold non-standard residues; d marks the D form. Side chains are listed from the residue outwards. Peptide text beside a SMILES is read from it. * marks the point of attachment. Phg(4-OMe) = COc1ccc([C@H](N)C(=O)O)cc1; d(aIle) = CC[C@H](C)[C@@H](N)C(=O)O; d(aThr) = C[C@@H](O)[C@@H](N)C(=O)O; NMeF = CN[C@@H](Cc1ccccc1)C(=O)O; Isobutyryl = CC(C)C(=O)*

Assay: qHTS for ATAD5 Agonist screened against the NCATS CANVASS Library (AID 1347367);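 note: luciferase reporter driven by ATAD5 which rises upon DNA damage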
Conditions: HEK293T ATAD5-luciferase reporter, luminescence, 16 h; series mostly up to 46.1 µM
Source text: Natural products and their derivatives continue to be wellsprings of nascent therapeutic potential. However, many laboratories have limited resources for biological evaluation, leaving their previously isolated or synthesized compounds largely or completely untested. To address this issue, the Canvass library of natural products was assembled (https://tripod.nih.gov/canvass), in collaboration with academic and industry researchers, for quantitative high-throughput screening (qHTS) across a diverse set of cell-based and biochemical assays. The pure (>85% purity by liquid chromatography/mass spectrometry [LC/MS]) Canvass library of 346 natural products were submitted by 45 academic laboratories and companies around the world. We collected pure natural products to circumvent deconvolution and structure elucidation due to time and resource limitations. The library was formatted into 1536-well plates and evaluated in 50 qHTS (in an 11-pnt concentration series) bioassays with broad scope of disease-relevant mechanisms. The resulting data set from 50 different assays was then systematically analyzed to identify overall trends and specific natural products with interesting biological activities. Reported herein are the results of each individual qHTS and their corresponding assay protocol. Human ATAD5 is a biomarker for identifying gentoxic compounds because ATAD5 protein levels increase post-transcriptionally in response to DNA damage. A cell-based assay is used to detect DNA damage inducers and genotoxic compounds as well. The assay is based upon a luciferase reporter gene under control of ATAD5 that has been stably integrated into HEK 293T cells. Luminescence intensity is proportional to ATAD5 expression. National Center for Advancing Translational Sciences (NCATS), Rockville, MD National Institute of Health (NIH), Bethesda, Maryland
ATAD5 Agonist assay protocol: 1. In a 1536 well, tissue culture treated white solid bottom plates (Greiner Bio-One North America), 5 uL of HEK293T-ATAD5 cell solution (2000 cells / well) was dispensed using the Multidrop Combi dispenser (Thermo Fisher Scientific). 2. The assay plates were incubated for 5hr at 37C, 5% CO2 to allow the cells to acclimate and attach. 3. Controls and compounds were pin transferred (~23 nL volume) to the assay plates via Wako Pin-tool (Wako Automation, Richmond VA) equipped with a 1536 pin head. The compounds were transferred to columns 5-48 resulting in a final concentration ranging from 0.6nM to 92uM. Methyl methanesulfonate (MMS) was used as a control in various concentrations (columns 1: dose response, column2: 0.7mM, and column3: 0.6mM). DMSO (0.46% final concentration was used as a negative control. 4. The assay plates were further incubated in the dark at 37C, 5% CO2 for 16hr. 5. To measure cell viability, 1uL of CellTiter-Fluor (Promega) reagent was then added to the assay plates (column 1-48, rows 1-32). The assay plates were incubated in the dark for 1hr at 37C, 5% CO2. 6. A first readout of fluorescence signal was acquired via the ViewLux (PerkinElmer) plate reader using filter sets for AFC (380-400nmEx/505Em) and 1 second exposure setting. 7. To measure ATAD5 activation, 4uL of Amplite (AAT Bioquest) reagent was then added to the assay plates (column 1-48, rows 1-32). The assay plates were further incubated in the dark at room temperature for 30min. 8. A second readout of luminescence signal was acquired via the ViewLux plate reader using a clear emission filter, 10 second exposure setting. Fox JT1, et al. High-throughput genotoxicity assay identifies antioxidants as inducers of DNA damage response and cell death. Proc Natl Acad Sci U S A. 2012 Apr 3;109(14):5423-8.

| Compound | Potency | activation |
| --- | --- | --- |
| C[C@H]1CCC2(OC1)O[C@H]1C[C@H]3[C@@H]4CC(=O)[C@]5(O)C[C@H](O)CC[C@@]5(C)[C@H]4CC[C@@]3(C)[C@H]1[C@H]2C (stereo not given in full) | inactive |  |
| CN1CCc2cc3c(c4c2C1(C)C(=O)c1cc(O)ccc1-4)OCO3 (stereo not given) | inactive |  |
| C[C@@]12CCC[C@@](C)(C(=O)O)[C@H]1CC[C@@]13C[C@@H](CC[C@H]12)[C@](C)(O)C3 | inactive |  |
| C=CC(CCCCC)C1C(=O)NC(=O)C1C(=O)C1C(/C=C/C)C=CC2CC(C(=O)O)CC(C)C21 (stereo not given) | inactive |  |
| CC[C@H](C)[C@H]1NC(=O)[C@@H](NC(=O)C(C)C)[C@@H](C)OC(=O)[C@H](COC(=O)CNC(C)=O)NC(=O)[C@@H]([C@@H](C)O)NC(=O)[C@H](Cc2ccccc2)N(C)C(=O)[C@H](c2ccc(OC)cc2)NC1=O (Isobutyryl-T[d(aIle)][Phg(4-OMe)][NMeF][d(aThr)]S([Gly-Ac]); ester 1-C) | inactive |  |
| C=CC(C)(C)C(=O)[C@@H](C)[C@@H]1CC[C@@](C)(C=C)O1 | inactive |  |
| CN1C(=O)C(=O)N2C(=C[C@]3(c4c[nH]c5ccccc45)c4ccccc4N[C@H]23)C1=O | inactive |  |
| C[C@@H]1CC[C@]2(C(=O)O)CC[C@]3(C)C(=C2[C@H]1C)CC[C@@H]1[C@@]2(C)CC[C@H](O)C(C)(C)[C@@H]2CC[C@]13C | inactive |  |
| C=C1C[C@H]2O[C@@H]3[C@@H]4[C@H](CC[C@@](C)(O)[C@@H]42)[C@H](C)COC3(C)[C@@H](OC(=O)CCCCCCC)CC1=O (stereo not given in full) | inactive |  |
| CC(CCC[C@]1(C)C(=O)C=C[C@@]23C[C@]4(C)O[C@@H](C[C@@H]4[C@H]2O)C31)C(=O)O (stereo not given in full) | inactive |  |
| C/C(=C\[C@H](C)C(=O)C[C@H](O)CC1CC(=O)NC(=O)C1)[C@@H]1OC(=O)CCCC/C=C/C[C@@H](O)[C@@H]1C | inactive |  |
| C=C[C@]1(C)CC[C@@H]([C@H](C)C(=O)CC=C(C)C)O1 | inactive |  |
| C=C(C)CC[C@H](Cc1c(O)cc(O)c2c1O[C@H](c1ccc(O)cc1)CC2=O)C(=C)C | inactive |  |
| CN1CC[C@@]2([C@@]34CCN(C)[C@@H]3Nc3ccccc34)c3ccccc3N[C@@H]12 | inactive |  |
| COc1ccc2[nH]c3c(c2c1)CCN1C[C@H]2C[C@@H](OC(=O)c4cc(OC)c(OC)c(OC)c4)[C@H](OC)[C@@H](OC)[C@H]2C[C@H]31 | inactive |  |
| O=C1CC(c2ccc(O)cc2)Oc2cc(O)cc(O)c21 (stereo not given) | inactive |  |
| C[C@@]12CCC[C@@](C)(C(=O)OP(=O)(O)OC[C@H]3O[C@@H](n4cnc5c(N)ncnc54)[C@H](O)[C@@H]3O)[C@H]1C[C@@H](O)[C@@]13C[C@@H](CC[C@@H]21)[C@](C)(O)C3 | inactive |  |
| C/C=C/c1cc2c(c(=O)o1)C(=O)[C@@H](O)[C@H](C)O2 | inactive |  |
| COc1ccc([C@@H]2c3cc4c(cc3C[C@H](C)C2C)OCO4)cc1OC (stereo not given in full) | inactive |  |
| COc1cc2ccc(=O)oc2c(O)c1O[C@@H]1O[C@H](CO)[C@@H](O)[C@H](O)[C@H]1O | inactive |  |

| Compound | Potency | activation |
| --- | --- | --- |
| CC(=O)c1c(C)cc2c(c1O)C(=O)c1c(O)cc(O)cc1C2=O | inactive |  |
| C=CC(CCCCC)C1C(=O)NC(=O)C1C(=O)C1C2C(C)CC(C(=O)O)CC2CC1(O)C(=O)/C=C/C (stereo not given) | inactive |  |
| C[C@H]1C=C[C@H]2CCCC[C@@H]2[C@H]1C(=O)[C@H]1CC2=C(C(=O)O)CCN2C1=O | inactive |  |
| C/C1=C/[C@@H](C)[C@H](O)C/C=C/CC/C=C/C(=O)O[C@@H]1[C@H](C)C(=O)CCCC1CC(=O)NC(=O)C1 | inactive |  |
| C=C(C)C(=O)O[C@H]1C[C@@]2(C)OC(=CC2=O)/C(C)=C\[C@H]2OC(=O)C(=C)[C@H]12 | inactive |  |
| CC1=C[C@H]2[C@H]3C(=O)C(c4ccc(O)cc4)=C[C@@]3(c3ccc(O)cc3)[C@@H]1C(=O)[C@]2(C)O | inactive |  |
| COc1cc2c(c(O)c1O)C(=O)c1c(coc1C)C2=O | inactive |  |
| CC(C)C[C@@H]1c2c(O)c(C=O)c(O)c(C=O)c2O[C@]2(C)C=C[C@@H](C(C)C)C[C@H]12 | inactive |  |
| Cc1cc(C)c(O)c(C(=O)CC2CC(=O)NC(=O)C2)c1 | inactive |  |
| COc1cc(C2OCC3C(c4ccc(O)c(OC)c4)OCC23)ccc1O (stereo not given) |  | 3.68% [at 9.19 µM] |
| CC(=O)Oc1cc2c(c(OC(C)=O)c1C1CCc3cc(Cl)c(Cl)n31)C(=O)n1c-2cc(Cl)c1Cl (stereo not given) | inactive |  |
| COc1ccc([C@@H]2c3cc4c(cc3C(=O)[C@H](C)C2C)OCO4)cc1OC (stereo not given in full) | inactive |  |
| CC[C@H]1[C@@H](C)[C@@H](c2cc(OC)c(OC)cc2OC)[C@H](C)[C@@H](c2cc(OC)c(OC)cc2OC)[C@@]12C=C(OC)C(=O)C=C2OC | inactive |  |
| C/C=C/C1C=CC2CC(C)CC(C)C2C1C(=O)CC(=O)NC(CO)C/C=C/CCCCC (stereo not given) | inactive |  |
| O[C@H]1C=C2[C@H]3CN(Cc4cc5c(cc43)OCO5)[C@H]2C[C@@H]1O | inactive |  |
| C[n+]1cc2cc(C(N)=O)[nH]c3c(=N)c(Cl)c(N)c1c23 | inactive |  |
| CC(C)[C@@H]1CC(=O)c2coc3c2[C@H]1C[C@@H](C)C3=O | inactive |  |
| C=C(Cl)[C@](Cl)(CBr)CC[C@@H](Br)C(C)(C)Cl | inactive |  |
| Cc1occ2c1C(=O)c1c(cc(O)c(O)c1O)C2=O | inactive |  |
| C/C=C(/C)c1c(Cl)c(OC)c(C)c2c1Oc1c(Cl)c(O)c(Cl)c(C)c1C(=O)O2 | inactive |  |
